For 9 compounds, Potency, outcome and max activation results are on record in PubChem BioAssay (Tox21).

Experiment [1] is described as follows: qHTS assay to identify small molecule agonists of the estrogen receptor alpha (ER-alpha) signaling pathway in the presence of an antagonist - cell viability counter screen (AID 1259386). Further: series mostly up to about 92 µM; nearly all actives have a fitted effect of over 30% in size. The method in brief:
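Compounds tested at 15 concentrations for 22 h at 37C alongside 10.0nM (final) ICI-182,780 antagonist, in VM7Luc4E2 cells grown in phenol red-free, charcoal-stripped medium. Viability read by CellTiter-Fluor fluorescence after 1 h reagent incubation.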
Background: In qHTS, concentration-response curves come from the screen itself.

For experiment [2], the target named is Progesterone receptor (Homo sapiens) (UniProt P06401). The experiment can be described thus: qHTS assay to identify small molecule agonists of the progesterone receptor (PR) signaling pathway (AID 1346784; calls by dose curve; further: nearly all actives have a fitted effect of over 30% in size). The method in brief:
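PR-UAS-bla HEK 293T cells (beta-lactamase reporter under UAS) in 2% charcoal-stripped FBS, dosed with 23 nL compound after 6 hr, incubated 16hr at 37C. LiveBLAzer B/G FRET substrate added, fluorescence read after 2 hours.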

The nature of experiment [3]: qHTS assay to identify small molecule antagonists of the TGF-beta/Smad signaling pathway - cell viability counter screen (AID 1346824). Further: nearly all actives have a fitted effect of over 50% in size. The essentials: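 Cytotoxicity counter-screen run in the same wells as the beta-lactamase Smad reporter read: CellTiter-Glo luminescence after 30 min at room temperature. HEK 293T SBE-bla cells had 5 hr compound exposure at 37 C with TGF-beta1 (0.25 ng/mL stock).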

The nature of experiment [4]: qHTS assay to identify small molecule agonists of the TGF-beta/Smad signaling pathway (AID 1346859; active means well fitted activation curve with a large enough effect in the signal ratio in the repeat runs, not every such curve was filed as active; the % refers to the signal ratio; further: series mostly up to about 77 µM). The method in brief: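 SBE-bla HEK293T cells plated overnight, then compound exposure for 5 h at 37 C. Beta-lactamase reporter read with LiveBLAzer B/G FRET substrate after 2 h at room temperature, fluorescence at 405 nm excitation, 460/530 nm emission.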
Experiment [5] in a line: Caspase-3/7 induction in CHO-K1 cells by small molecules, qHTS assay (AID 1346980). Further: nearly all actives have a fitted effect of over 15% in size. The essentials: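 Luminescent Caspase-Glo 3/7 read (30min, room temperature) quantified apoptosis induction. Cells were wild-type CHO-K1, treated with compound for 17hr at 37 C and 5% CO2.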
A short description of experiment [6]: Caspase-3/7 induction in HepG2 cells by small molecules, qHTS cell viability counter screen (AID 1346981). Further: series mostly up to about 92 µM; nearly all actives have a fitted effect of over 30% in size. The essentials:
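CellTiter-Fluor fluorescence measured viability in the same wells used for Caspase-Glo 3/7. HepG2 (wild type) at 2,000 cells/well were pre-incubated 5 hr, dosed, and given reagent at 16 hr, with 1 hr further at 37C.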

Experiment [7] addresses Nuclear receptor subfamily 1 group I member 2 (Homo sapiens) (UniProt O75469). The experiment can be described thus: Human pregnane X receptor (PXR) small molecule agonists, qHTS assay (AID 1346982). Further: nearly all actives have a fitted effect of over 35% in size. Further: potency means the concentration at half of the fitted maximal effect. The essentials:
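Agonist mode: luminescence from ONE-Glo after 24 h compound exposure at 37C in HepG2 cells carrying hPXR-responsive CYP3A4 luciferase, plated in charcoal-stripped serum medium 5 h beforehand.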

The target in experiment [8] is Nuclear receptor subfamily 1 group I member 2 (Rattus norvegicus) (UniProt Q9R1A7). The experiment can be described thus: Rat pregnane X receptor (rPXR) activation by small molecules, qHTS assay (AID 1346983). Further: nearly all actives have a fitted effect of over 20% in size. The following applies: rPXR luciferase reporter cells, One-Glo luminescence, 24 h; max activation: active compounds read high. The method in brief: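 Luminescent readout (One-Glo luciferase, 30 min room temperature) followed 24 hr compound treatment at 37 C of rPXR cells plated 2,000 per well and preincubated 5hr; qHTS format with compounds delivered in DMSO.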
Chain of Nuclear receptor subfamily 1 group I member 2 (Rattus norvegicus) (Q9R1A7 whole entry, looked up): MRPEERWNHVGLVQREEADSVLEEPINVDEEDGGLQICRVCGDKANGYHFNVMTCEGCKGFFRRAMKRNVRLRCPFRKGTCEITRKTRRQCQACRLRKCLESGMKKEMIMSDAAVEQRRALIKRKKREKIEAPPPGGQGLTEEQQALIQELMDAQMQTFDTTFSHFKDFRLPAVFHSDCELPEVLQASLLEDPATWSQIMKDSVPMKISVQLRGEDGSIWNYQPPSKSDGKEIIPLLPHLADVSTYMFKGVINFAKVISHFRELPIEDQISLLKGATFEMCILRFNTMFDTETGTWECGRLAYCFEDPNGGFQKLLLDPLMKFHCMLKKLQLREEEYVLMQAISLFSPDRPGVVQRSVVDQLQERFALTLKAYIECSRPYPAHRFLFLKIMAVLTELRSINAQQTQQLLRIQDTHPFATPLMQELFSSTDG

For experiment [9], the target named is Nuclear receptor subfamily 1 group I member 2 (Homo sapiens) (UniProt O75469). The experiment can be described thus: CYP3A4 induction through human pregnane X receptor (PXR) by small molecules, qHTS assay (AID 1346984). Further: nearly all actives have a fitted effect of over 40% in size. The essentials:
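Read-out is luminescence after One-Glo addition, following a 3 hr, 37C incubation with Luciferin-IPA CYP3A4 substrate (3uM final). Before that, compounds were on DPX-2 cells (HepG2 co-transfected with PXR element plus CYP3A4-promoter luciferase) for 24 hr at 37C.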

Experiment [10] shares this target. Nature of the experiment: Human pregnane X receptor (PXR) activation by small molecules, qHTS assay (AID 1346985). Further: nearly all actives have a fitted effect of over 40% in size. The method in brief: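 DPX-2 cells (HepG2 co-transfected with a PXR response element and a CYP3A4-promoter luciferase construct) were seeded at 2,000 per well, rested 5 hr at 37C, then exposed to DMSO-dissolved compounds for 24 hr. Activation was read as luciferase luminescence.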

Experiment [11] concerns the target Cytochrome P450 2D6 (Homo sapiens) (UniProt P10635). Nature of the experiment: Cytochrome P450 Family 2 Subfamily D Member 6 (CYP2D6) small molecule antagonists: luciferase reporter qHTS assay (AID 1671196). Further: series mostly up to about 120 µM; nearly all actives have a fitted effect of over 50% in size. The method in brief:
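CYP2D6 activity was followed as luminescence from its luciferin product after a 1 h NADPH-driven reaction at room temperature. Enzyme-substrate mix and compound were pre-incubated for 10 min, and the signal was read 20 min after adding detection reagent.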
A general note: A reporter such as luciferase makes a cellular process visible.

The nature of experiment [12]: qHTS assay to identify small molecule antagonists of the progesterone receptor (PR) signaling pathway - cell viability counter screen (AID 1346798). Further: series mostly up to about 92 µM; nearly all actives have a fitted effect of over 50% in size. The essentials: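 PR-UAS-bla HEK293T cells, 3,000/well in 2% charcoal-stripped FBS medium, dosed with compounds plus R5020 agonist and incubated 16 h at 37C. Viability then measured in the same wells by CellTiter-Glo luminescence after 30 min at RT.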

Experiment [13] can be described thus: qHTS assay to identify small molecule agonists of the progesterone receptor (PR) signaling pathway - cell viability counter screen (AID 1346799; calls by dose curve; further: nearly all actives have a fitted effect of over 45% in size). The essentials: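 Counter screen in the PR-UAS-bla HEK293T wells (2% charcoal-stripped FBS, 16 h compound exposure at 37 C) after the bla read. CellTiter-Glo added, 30 min at room temperature, luminescence read as cell viability.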

Experiment [14] is described as follows: qHTS assay to identify small molecule agonists of the TGF-beta/Smad signaling pathway - cell viability counter screen (AID 1346829). Further: top concentration of the series differs between compounds; nearly all actives have a fitted effect of over 45% in size. The method in brief: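 Cytotoxicity counter screen: CellTiter-Glo luminescence (30 min, room temperature) measured in the SBE-bla HEK 293T reporter wells after 5 hr compound treatment at 37 C and the 2 hr substrate step.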
The target in experiment [15] is Thyrotropin-releasing hormone receptor (Homo sapiens) (UniProt P34981). The experiment can be described thus: qHTS assay to identify small molecule antagonists of the thyrotropin-releasing hormone receptor (TRHR) signaling pathway (AID 1346877; active means well fitted inhibition curve with a large enough effect in the repeat runs, not every such curve was filed as active; further: series mostly up to about 51 µM). The essentials: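 Antagonist mode: after a 5 min room-temperature compound exposure, cells were stimulated with 1 nM (final) TRH. Dye-loaded TRHR-HEK293 cells were used, and calcium-dependent fluorescence was followed for 3 min, with 15-point titrations run in triplicate.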
Chain of Thyrotropin-releasing hormone receptor (Homo sapiens) (P34981 whole entry, looked up): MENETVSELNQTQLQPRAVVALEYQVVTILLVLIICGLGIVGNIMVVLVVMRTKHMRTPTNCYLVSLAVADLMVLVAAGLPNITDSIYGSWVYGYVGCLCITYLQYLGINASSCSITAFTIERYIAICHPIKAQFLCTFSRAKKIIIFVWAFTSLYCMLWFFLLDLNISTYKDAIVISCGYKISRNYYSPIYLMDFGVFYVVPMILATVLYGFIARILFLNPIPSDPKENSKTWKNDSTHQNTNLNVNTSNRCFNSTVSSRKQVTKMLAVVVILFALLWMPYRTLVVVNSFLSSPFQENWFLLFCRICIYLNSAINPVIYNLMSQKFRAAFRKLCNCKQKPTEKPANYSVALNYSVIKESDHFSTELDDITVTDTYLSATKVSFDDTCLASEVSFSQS

The target is the same in experiment [16]. The experiment can be described thus: qHTS assay to identify small molecule agonists of the thyrotropin-releasing hormone receptor (TRHR) signaling pathway (AID 1346891; calls by dose curve; further: series mostly up to about 58 µM). The method in brief: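 HEK293 cells expressing TRHR plated 18 h at 37 C/5% CO2, calcium dye-loaded 2 h at 37 C, then compound added (agonist mode); kinetic calcium fluorescence read 3 min at 1 s intervals; 15 concentrations in triplicate.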

Experiment [17] can be described thus: Human pregnane X receptor (PXR) small molecule agonists, qHTS cell viability counter screen (AID 1346977). Further: nearly all actives have a fitted effect of over 50% in size. The method in brief: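 PXR-Luc HepG2 cells (2,000/well, 5% charcoal-stripped FBS) preincubated 5 hr, then exposed to compounds 24 hr at 37 C. Viability read in the same wells by CellTiter-Fluor fluorescence, reagent added at 23 hr, 1 hr incubation.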
Experiment [18] can be described thus: Caspase-3/7 induction in HepG2 cells by small molecules, qHTS assay (AID 1346978). Further: nearly all actives have a fitted effect of over 15% in size. The method in brief: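 Caspase-3/7 induction was measured by Caspase-Glo 3/7 luminescence (30 min, room temperature) after a 17 hr compound exposure of wild-type HepG2 cells seeded at 2,000 per well and pre-incubated 5 hr.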
Experiment [19] can be described thus: Caspase-3/7 induction in CHO-K1 cells by small molecules, qHTS cell viability counter screen (AID 1346979). Further: nearly all actives have a fitted effect of over 35% in size. The method in brief:
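Wild-type CHO-K1 cells (1,500/well) treated with compound after 5 h plating; after 16 h at 37C, viability read as CellTiter-Fluor fluorescence following 1 h reagent incubation, in the same wells as the caspase read.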

The target in experiment [20] is Progesterone receptor (Homo sapiens) (UniProt P06401). Nature of the experiment: qHTS assay to identify small molecule antagonists of the progesterone receptor (PR) signaling pathway (AID 1346795; active means well fitted inhibition curve with a large enough effect in the signal ratio in the repeat runs, not every such curve was filed as active; the % refers to the signal ratio; further: potency means the concentration at half of the fitted maximal effect). The method in brief: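 PR-UAS-bla HEK293T cells with beta-lactamase reporter under UAS control, in 2% charcoal-stripped FBS, treated with compounds plus 1 nM promegestone (R5020, final) for 16 hr at 37C. Read-out: FRET beta-lactamase substrate fluorescence after 2 hr at room temperature.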
Chain of Progesterone receptor (Homo sapiens) (P06401 whole entry, looked up): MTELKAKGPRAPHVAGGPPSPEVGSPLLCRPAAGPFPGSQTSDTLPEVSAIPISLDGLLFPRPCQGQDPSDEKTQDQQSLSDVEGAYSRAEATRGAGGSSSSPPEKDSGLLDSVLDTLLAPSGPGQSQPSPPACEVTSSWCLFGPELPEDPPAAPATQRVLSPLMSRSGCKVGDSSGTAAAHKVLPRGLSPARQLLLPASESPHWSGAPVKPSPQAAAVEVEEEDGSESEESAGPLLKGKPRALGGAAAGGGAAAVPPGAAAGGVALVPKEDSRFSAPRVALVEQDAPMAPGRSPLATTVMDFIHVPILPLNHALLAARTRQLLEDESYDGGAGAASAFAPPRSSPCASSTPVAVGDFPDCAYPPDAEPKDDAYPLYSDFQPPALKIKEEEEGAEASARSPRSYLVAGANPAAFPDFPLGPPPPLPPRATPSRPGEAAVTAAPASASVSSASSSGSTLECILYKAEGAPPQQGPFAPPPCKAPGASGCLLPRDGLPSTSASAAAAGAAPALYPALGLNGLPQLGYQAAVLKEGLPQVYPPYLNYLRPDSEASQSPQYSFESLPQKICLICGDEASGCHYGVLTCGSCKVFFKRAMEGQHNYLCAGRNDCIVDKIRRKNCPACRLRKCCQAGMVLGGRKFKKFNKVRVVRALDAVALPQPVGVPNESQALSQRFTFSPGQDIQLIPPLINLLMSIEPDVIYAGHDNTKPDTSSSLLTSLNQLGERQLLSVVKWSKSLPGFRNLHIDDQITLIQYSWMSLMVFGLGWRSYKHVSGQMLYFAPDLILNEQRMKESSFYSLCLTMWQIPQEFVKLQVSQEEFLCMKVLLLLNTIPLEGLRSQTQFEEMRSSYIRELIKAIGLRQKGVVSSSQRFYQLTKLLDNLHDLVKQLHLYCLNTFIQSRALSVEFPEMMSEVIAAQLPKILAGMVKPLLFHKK

A number with no mark means an inactive call. Results filed as inconclusive are left out. Active and inactive are the calls of the source. Unless noted, the call rests on the fitted dose curve; in most records, active means well fitted curve in the direction sought with a large enough effect in the repeat runs; inconclusive means weak or mixed curves; inactive means no such curve, though single readings can be large; an effect the other way counts as inactive or inconclusive.
On the % scale 0 is the no-effect control and ±100 the full control effect.

Chain of Nuclear receptor subfamily 1 group I member 2 (Homo sapiens) (O75469 whole entry, looked up): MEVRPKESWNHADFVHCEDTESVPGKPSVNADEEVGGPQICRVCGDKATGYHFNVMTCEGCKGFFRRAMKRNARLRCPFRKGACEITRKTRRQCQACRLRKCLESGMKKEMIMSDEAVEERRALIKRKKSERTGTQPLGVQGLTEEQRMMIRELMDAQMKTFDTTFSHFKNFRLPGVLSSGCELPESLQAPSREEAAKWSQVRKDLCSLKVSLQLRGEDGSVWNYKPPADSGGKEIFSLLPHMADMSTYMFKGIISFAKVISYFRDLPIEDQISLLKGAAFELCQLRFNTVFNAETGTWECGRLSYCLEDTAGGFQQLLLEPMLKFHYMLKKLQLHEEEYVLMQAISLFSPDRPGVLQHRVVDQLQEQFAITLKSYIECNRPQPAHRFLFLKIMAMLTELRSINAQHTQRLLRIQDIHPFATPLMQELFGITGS
Chain of Cytochrome P450 2D6 (Homo sapiens) (P10635 whole entry, looked up): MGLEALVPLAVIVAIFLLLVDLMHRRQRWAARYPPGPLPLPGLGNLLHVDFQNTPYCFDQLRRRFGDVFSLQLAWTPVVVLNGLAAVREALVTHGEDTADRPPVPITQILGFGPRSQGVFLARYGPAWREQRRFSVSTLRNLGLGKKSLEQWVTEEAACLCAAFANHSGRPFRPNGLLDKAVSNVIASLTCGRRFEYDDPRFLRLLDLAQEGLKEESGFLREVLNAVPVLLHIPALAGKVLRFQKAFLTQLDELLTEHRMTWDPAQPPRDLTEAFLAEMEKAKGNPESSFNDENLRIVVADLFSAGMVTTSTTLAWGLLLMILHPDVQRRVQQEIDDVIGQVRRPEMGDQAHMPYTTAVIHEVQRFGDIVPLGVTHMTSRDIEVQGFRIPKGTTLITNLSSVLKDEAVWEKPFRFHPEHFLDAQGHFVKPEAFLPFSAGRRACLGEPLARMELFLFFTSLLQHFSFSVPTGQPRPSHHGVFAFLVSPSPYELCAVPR

For the compound `CC(C)(C)C(=O)OCOP(=O)(COCCn1cnc2c(N)ncnc21)OCOC(=O)C(C)(C)C`, the Potency entry in experiment [1], in experiment [3], in [5], in experiment [6], in [9] and in [10] was “inactive” in each case. In experiment [11], the Potency entry is “inactive”. For the same compound, the call in experiment [2] and in experiment [4] was inactive. In addition, the Potency in experiment [7] was 11.9 µM (active). In addition, in [8], the max activation was -2.44%.
Regarding `COC(=O)C(C)=O`, the Potency entry in experiment [1], in experiment [12], in experiment [13], in experiment [3], in experiment [14] and in experiment [16] was “inactive” each time. In addition, the Potency entry in experiment [17], in [19], in experiment [5], in [7] and in experiment [11] was “inactive” in each case. Moreover, the outcome in [4], in [15] and in experiment [18] was inactive.
Turning to `Nc1ccc(C(=O)N2CC3CC(CN(Cc4ccccc4)C3)C2)cc1`, the Potency result in experiment [1], in [12], in experiment [3], in experiment [16], in experiment [17] and in experiment [19] was “inactive” in each case. Besides, the Potency result in experiment [5], in experiment [6] and in [7] was “inactive” in each case. The outcome in experiment [4], in experiment [15] and in experiment [18] was inactive.
Consider `CCCCCCOC(=O)CCC`, for which the outcome in experiment [2], in experiment [4] and in [15] was inactive. The Potency result in [20], in experiment [12], in [13], in [3], in experiment [14] and in experiment [16] was “inactive” in each case. In addition, the Potency result in [17], in [19], in experiment [5], in experiment [6], in experiment [7] and in experiment [11] was “inactive” each time.
For `Oc1ccc(Cc2ccccc2)cc1`, the Potency result in [1], in experiment [3], in experiment [14], in [16], in experiment [17] and in experiment [5] was “inactive” throughout. In experiment [6], the Potency entry was “inactive”. Moreover, the Potency in experiment [20] is 22.5 µM (active); in experiment [7], 56.6 µM (active). In addition, the compound was called inactive in experiment [4] and in [15].
As to `CC/C(=C\C(=N/O)C(N)=O)C(C)[N+](=O)[O-]` (stereo not given), the call in experiment [2], in experiment [4], in experiment [15] and in [18] was inactive. Also, the Potency result in experiment [20], in experiment [12], in experiment [3], in experiment [14], in experiment [16] and in experiment [17] was “inactive” each time. The Potency result in experiment [19], in experiment [5], in [6], in [7] and in experiment [11] was “inactive” each time.
For the compound `NC1CCN(c2nc3c(cc2F)c(=O)c(C(=O)O)cn3-c2ccc(F)cc2F)C1` (stereo not given), the Potency entry in experiment [1], in [12], in experiment [3], in experiment [14], in experiment [16] and in [17] was “inactive” in each case. The Potency entry in [5] and in experiment [11] was “inactive” in each case. The result in experiment [4], in experiment [15] and in experiment [18] was inactive. In addition, the max activation in experiment [8] was -4.88%.
As for `Cc1ccc(C)o1`, the compound was called inactive in experiment [2], in experiment [4], in [15] and in experiment [18]. Also, the Potency entry in [20], in [12], in experiment [13], in [3], in experiment [14] and in [16] was “inactive” each time. The Potency entry in [17], in [19], in experiment [5], in [6], in experiment [7] and in experiment [11] was “inactive” throughout.
As to `CCCC[C@H]1CN(CC2CCOCC2)C(=O)OC12CCN(C1(C)CCN(C(=O)c3c(C)ncnc3C)CC1)CC2`, the result in experiment [2], in experiment [4], in [15] and in [18] was inactive. Moreover, the Potency result in experiment [20], in experiment [12], in [13], in experiment [3], in experiment [16] and in [17] was “inactive” in each case. Also, the Potency result in experiment [19], in experiment [5], in experiment [7] and in experiment [11] was “inactive” throughout.
